Screening data as filed in PubChem.
In the library only some 4.2% were active in any assay of this set; here they are far more common.
NLRP3 yeast inh = blocks the NALP3 inflammasome reconstituted in yeast | Yeast reconstituted NLRP3/ASC/caspase-1, beta-gal luminescence, 24 h | inhibition, % at 10 µM | actives 0.39% (n = 330,000);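 active = inhibition of 50% or more; inactive = inhibition below 50%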;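 also: plate controls were induced DMSO wells for no effect and uninduced yeast grown without galactose for full effect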
tim23-1 inh = growth inhibitors of tim23-1 mutant yeast; S. cerevisiae tim23-1 growth, BacTiter-Glo luminescence, 24 h; inhibition, % at 20 µM; actives 1.3% (n = 330,000);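 active = growth inhibition of the mutant yeast at or above 50%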;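 also: temperature-sensitive mutant grown at 25 °C; plate controls were DMSO-treated mutant yeast for no effect and medium wells lacking yeast for full effect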
NALP1 yeast inh = blocks the NALP1 inflammasome reconstituted in yeast | S. cerevisiae NALP1/ASC/caspase-1 growth, X-gal OD620, 72 h | inhibition, % at 10 µM | actives 0.61% (n = 280,000); in the data active = inhibition mostly above about 24%, no sharp cut-off; inactive = mostly below about 32%
TIM10 inh = TIM10 yeast growth inhibition | S. cerevisiae TIM10 strain growth, BacTiter-Glo luminescence, 24 h | actives 1.4% (n = 330,000) | inhibition, % at 10 µM | AID 463195;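 active = inhibition of 40% or more at the single tested concentration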;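 also: wild-type TIM10 isogenic control strain grown at permissive 25 °C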
tim10-1 inh = tim10-1 yeast growth inhibition; S. cerevisiae tim10-1 ts strain growth, BacTiter-Glo, 24 h; actives 2.2% (n = 330,000); AID 463190; inhibition, % at 20 µM;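 active = inhibition of at least 40%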;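 also: mutant grown at 25 °C; 0% = DMSO wells with yeast and 100% = wells holding no yeast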
PfHsp90 yeast 2 = growth inhibition of yeast expressing Plasmodium Hsp90; S. cerevisiae expressing PfHsp90, BacTiter-Glo ATP, 48 h; yeast lacking PDR1 and PDR3 efflux regulators; inhibition, % at 9.4 µM; actives 0.32% (n = 310,000); AID 504621;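 active = every replicate shows inhibition above about 80%, whatever the replicate mean, limit read from the data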;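 also: 0% = DMSO neutral controls and 100% = 20 µM radicicol positive controls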
tim10-1 confirm = tim10-1 yeast growth inhibition, confirmed; inhibition, % at 20 µM; S. cerevisiae tim10-1 ts strain growth, BacTiter-Glo, 24 h; shares compounds with tim10-1 inh; actives 56% (n = 7,400);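 active = inhibition of yeast growth at or above a set limit in either of two repeat tests at 20 µM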;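 also: tim10-1 mutant grown at permissive 25 °C to find synthetic lethal compounds; 0% = DMSO yeast wells and 100% = medium wells without yeast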
TIM10 conf = confirmation of TIM10 yeast growth inhibitors; shares compounds with TIM10 inh; S. cerevisiae tim10 strain growth, BacTiter-Glo luminescence, 24 h; inhibition, % at 10 µM; actives 63% (n = 4,600);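 active = inhibition of yeast growth at or above a set limit in either of two replicates at 10 µM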;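 also: this counterscreen used the strain with wild-type TIM10; 0% = yeast with DMSO and 100% = medium wells lacking yeast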
tim23-1 confirm = tim23-1 yeast growth inhibition, confirmed; S. cerevisiae tim23-1 growth, BacTiter-Glo luminescence, 24 h; shares compounds with tim23-1 inh; actives 83% (n = 4,400); inhibition, % at 20 µM;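 active = inhibition above about 39% in either of two replicate wells at 20 µM, limit read from the data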;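 also: temperature-sensitive tim23-1 mutant grown at 25 °C; 0% = DMSO wells with yeast and 100% = medium wells without yeast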
* hit, by the source's call; . = no result shown.

SMILES	NLRP3 yeast inh	tim23-1 inh	NALP1 yeast inh	TIM10 inh	tim10-1 inh	PfHsp90 yeast 2	tim10-1 confirm	TIM10 conf	tim23-1 confirm
CC(C)[C@H](NS(=O)(=O)c1ccccc1)C(=O)OCc1cc([N+](=O)[O-])cc2c1OCOC2	.	.	.	.	.	4	.	.	.
CCOC(=O)[C@@H]1[C@H]2COc3cc(OC)ccc3[C@H]2N2C(=O)N(c3ccc(C(F)(F)F)cc3)C(=O)[C@]12C	47	84*	.	75*	77*	35	84*	73*	86*
O=C(/C=C/c1ccco1)NC(=S)Nc1cc(C(F)(F)F)ccc1N1CCOCC1	25	22	37	32	39	-9	.	.	.
Cc1sc(NC(=O)c2ccco2)c(CN2CCN(c3ccccn3)CC2)c1C	3	59*	16	27	48*	-20	32*	.	55*
CCN(CC)c1ccc(/C=c2\sc3nnc(-c4ccccc4Cl)n3c2=O)cc1	5	14	7	5	15	1	.	.	.
CC(C)(C)C(=O)OC/C(N)=N/OC(=O)c1ccc(Cl)cc1	10	76*	11	44*	60*	9	47*	68*	73*
CCOc1ncccc1C(=O)OCC(=O)c1ccc(Br)s1	6	12	.	-6	-11	.	.	.	.
CC1=CC(=O)C=C(C)C1=NOc1ccccc1[N+](=O)[O-]	2	66*	26	72*	78*	27	76*	18	83*
CCOc1ccc(S(=O)(=O)NC(C)C(=O)NCc2ccc3c(c2)OCO3)cc1 (centres undefined)	1	13	-1	-3	15	26	.	.	.
CCN1C(=O)C(=O)N(Cc2ccc(OC)c(F)c2)C1=O	-2	5	2	7	-15	3	.	.	.
CCCCCCCCCCOC(=O)Cn1c(COc2ccc(Cl)cc2)[n+](C)c2ccccc21	18	92*	61*	55*	97*	106*	92*	54*	91*
Cc1ccc(NC(=O)CN2C(=O)NC3(CCCc4ccccc43)C2=O)c([N+](=O)[O-])c1 (centres undefined)	12	-5	6	-1	3	-11	.	.	.
Cc1ccc(NC(=O)CS(=O)CC(=O)Nc2ccccc2-c2ccc(C)o2)cc1 (centres undefined)	5	50*	12	29	45*	2	28*	.	47*
CCc1c(O)nc(SCc2ccccc2)n(C(C)CC)c1=O (centres undefined)	2	52*	11	37	41*	13	45*	.	48*
CCOc1ccc(/C=N/NC(=O)c2[nH]ncc2Br)c(O)c1	31	78*	15	59*	52*	6	30*	37*	78*
COc1ccccc1-c1ccc(NC2CCCCC2)nn1	17	52*	10	29	43*	4	38*	.	41*
COc1ccc(/C=C2\SC(N3CCc4ccccc4C3)=NC2=O)cc1	25	65*	55	53*	55*	-95	50*	-14	52*
O=C(C1CC1)N1CCc2cc(S(=O)(=O)NCc3ccccc3)ccc21	3	8	20	-9	-13	-16	.	.	.
CCc1cccc2c1NC(=O)C21N2CCCC2C(C(=O)c2ccc3ccccc3c2)C12C(=O)Nc1ccccc12 (centres undefined)	20	51*	21	69*	65*	-8	70*	71*	61*
O=C(/C=C/c1ccccc1)CC(O)(c1ccccc1)C(F)(F)C(F)F (centres undefined)	38	56*	7	24	44*	-33	41*	.	32
O=C(CSCc1ccccc1Br)N/N=C/c1ccc2c(c1)OCO2	12	60*	34	33	51*	3	46*	.	50*
Cc1noc(C)c1COC(=O)c1ccc(S(=O)(=O)N2CCCCC2)cc1	12	16	-21	16	17	2	.	.	.
CCOC(=O)/C(=C/c1ccc(OC(=O)c2ccccc2)cc1)C(C)=O	34	89*	75	77*	47*	106*	64*	-20	53*
Oc1cncc(Cc2ccccc2)c1	26	15	-4	-5	15	11	.	.	.
COc1ccc(Br)cc1/C=c1\sc2nc(-c3ccco3)nn2c1=O	4	53*	0	42*	54*	-15	44*	38*	55*
SMILES	NLRP3 yeast inh	tim23-1 inh	NALP1 yeast inh	TIM10 inh	tim10-1 inh	PfHsp90 yeast 2	tim10-1 confirm	TIM10 conf	tim23-1 confirm
CCOC(=O)CSC1=C(C#N)C(c2ccc(Cl)cc2)CC(=O)N1 (centres undefined)	16	41	16	4	20	-18	.	.	.
O=C(Oc1ccc(Br)cc1C(=S)N1CCOCC1)c1ccc([N+](=O)[O-])cc1[N+](=O)[O-]	3	67*	12	68*	71*	-8	77*	78*	84*
O=C(N/N=C/c1ccccn1)c1sc2ccccc2c1Cl	34	76*	3	17	48*	-70	41*	.	64*
COc1ccccc1OCCNC(=O)c1cccc(S(=O)(=O)NCc2ccccc2)c1	8	3	.	-3	9	0	.	.	.
C=CCOc1ccc(C(=O)/C=C2/C(=O)Nc3ccccc32)cc1	36	88*	3	77*	84*	-49	86*	90*	77*
Cc1cc(C)cc(-n2cnc3cc(C(=O)O)ccc32)c1	-1	9	6	10	-3	0	.	.	.
O=C(Nc1ccccc1Cl)c1ccccc1Oc1ccc(C(F)(F)F)cc1[N+](=O)[O-]	13	56*	1	12	44*	-12	36*	.	51*
Cc1c(Cl)cccc1NC(=O)c1cc(-c2ccccc2O)n[nH]1	21	-11	3	-1	8	26	.	.	.
CCOC(=O)C1CCN(S(=O)(=O)c2ccc3c(c2)CCN3C(C)=O)CC1	2	29	-4	19	22	-14	.	.	.
Cc1cc(N2CCCCC2)n2nc(C)c(-c3ccccc3)c2n1	4	50*	4	20	43*	-34	33*	.	47*
COc1ccccc1CNC(=O)COC(=O)c1cc(=O)[nH]c2ccccc12	6	-10	.	0	-3	-2	.	.	.
Cc1ccn2c(Nc3ccccc3C)c(-c3ccncc3)nc2c1	1	30	1	20	29	8	.	.	.
Cn1c(CNC(=O)c2ccc3c(c2)OCO3)nnc1SCC(=O)Nc1ccc(F)cc1	10	1	5	-5	-1	-7	.	.	.
COc1ccccc1C(C)NC(=O)c1ccc(S(=O)(=O)NCc2ccco2)cc1 (centres undefined)	11	5	.	-7	-3	3	.	.	.
